Test results reported in PubChem BioAssay AID1347414 (National Center for Advancing Translational Sciences (NCATS), 2020).
Records with an inconclusive call do not appear. Calls of active or inactive are those of the source. Calls come from the whole dose curve; as a rule, active = well fitted inhibition curve with a large enough effect; inconclusive = small, poorly fitted or top-dose-only effect; inactive = no such curve, though single readings can be large or run the other way.

Experiment: qHTS to identify inhibitors of the type 1 interferon - major histocompatibility complex class I in skeletal muscle: Secondary screen by immunofluorescence; note: nearly all actives have a fitted effect of over 70% in size
Settings: C25cl48 myoblasts, IFN-b induced HLA-ABC immunofluorescence, 24 h; series mostly up to 49.8 µM
Method in brief: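 Immortalized human myoblasts C25cl48 were stimulated with 4.0 ng/ml IFN-beta and exposed to an 11-point 1:3 compound titration, top 50 uM, for 24 h at 37 C. They were then fixed and immunostained for HLA-ABC, and quantified by laser scanning cytometry.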
Potency is the fitted concentration of half-maximal effect.

SMILES	Potency
Nc1nc(Nc2ccc(S(N)(=O)=O)cc2)nn1C(=O)c1c(F)cccc1F	2050 nM (active)
CC(=O)c1ccc2c(c1)c1cc(C(C)=O)ccc1n2CCNC(C)C	647 nM (active)
CN1CCC(c2c(O)cc(O)c3c(=O)cc(-c4ccccc4Cl)oc23)C1CO (stereo not drawn)	408 nM (active)
CC[C@@]1(O)C(=O)OCc2c1cc1n(c2=O)Cc2cc3cc(O)ccc3nc2-1	1620 nM (active)
C[C@@]12O[C@@H](C[C@]1(O)CO)n1c3ccccc3c3c4c(c5c6ccccc6n2c5c31)CNC4=O	647 nM (active)
CO[C@H]1/C=C\C=C(\C)C(=O)NC2=CC(=O)C(NCCN(C)C)=C(C[C@@H](C)C[C@H](OC)[C@H](O)[C@@H](C)/C=C(/C)[C@@H]1OC(N)=O)C2=O	inactive
NC(=O)c1cnc2[nH]ccc2c1NC1C2CC3C[C@H]1CC(O)(C3)C2 (stereo partly drawn)	458 nM (active)
CC1(COc2ccc3c(c2)ncn3-c2ccc3cccc(N4CCC(N)CC4)c3n2)COC1	5140 nM (active)
CCNC(=O)c1noc(-c2cc(C(C)C)c(O)cc2O)c1-c1ccc(CN2CCOCC2)cc1	inactive
CC(C)(C)c1ccc(S(=O)(=O)/C=C/C#N)cc1	2290 nM (active)
CN1C/C=C/CCOc2cccc(c2)-c2ccnc(n2)Nc2cccc(c2)C1	115 nM (active)
Cc1cc(Nc2cc(NC(=O)c3c(Cl)cccc3Cl)ccn2)nc(N)n1	2050 nM (active)
CS[C@H]1SC[C@@H]2C(=O)N(C)[C@H](C(C)C)C(=O)OC[C@H](NC(=O)c3cnc4ccccc4n3)C(=O)N[C@H](C)C(=O)N(C)[C@H]1C(=O)N(C)[C@H](C(C)C)C(=O)OC[C@H](NC(=O)c1cnc3ccccc3n1)C(=O)N[C@H](C)C(=O)N2C	4.1 nM (active)
